Common to all, as to experiment: NCI-60 one-dose screen, 48 h (100 = growth as untreated, 0 = no growth, -100 = all killed)
In one experiment the test system is SK-MEL-2 melanoma. Conditions: 10 µM.
The test system of a further experiment is EKVX NSCLC. The settings on record: 10 µM.
The subject of the next experiment is SN12C renal. The settings on record: 10 µM.
The subject of a further experiment is UO-31 renal. The settings on record: 10 µM.
The test system of a further experiment is TK-10 renal. Conditions: 10 µM.
In a further experiment the test system is ACHN renal. Conditions: 10 µM.
The subject of a further experiment is CAKI-1 renal. Conditions: 10 µM.
In another experiment the test system is CCRF-CEM leukemia. The settings on record: 10 µM.
The next experiment has as its system MOLT-4 leukemia. The settings on record: 10 µM.
For the next experiment, the system named is SR leukemia. Conditions: 10 µM unless noted.
The test system of another experiment is RPMI-8226 leukemia. The settings on record: 10 µM.
The next experiment has as its system OVCAR-5 ovarian. Conditions: 10 µM.
For the next experiment, the system named is OVCAR-4 ovarian. The settings on record: 10 µM.
In another experiment the test system is SK-OV-3 ovarian. The settings on record: 10 µM.
The next experiment has as its system IGROV1 ovarian. The settings on record: 10 µM.
The subject of another experiment is NCI/ADR-RES ovarian. The settings on record: 10 µM.
In another experiment the test system is A498 renal. The settings on record: 10 µM.
The next experiment deals with OVCAR-8 ovarian. The settings on record: 10 µM.
A further experiment relates to OVCAR-3 ovarian. Conditions: 10 µM.
In the next experiment the test system is HS 578T breast. The settings on record: 10 µM.

From PubChem BioAssay (NCI) come the findings set out here.

Where “and” joins values, the source holds several entries; their conditions need not be identical. Identical values can stand only once. This is part of a sample that, as a whole, favours compounds with a hit. Of some 83,000 tested, about 20% had one in any assay.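 How to read the values: 0–100, growth inhibition (40 = 60% inhibited); 0, no net growth; -100 to 0, cell death (-40 = 40% of starting cells died; -100 = all dead).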 Calls of active or inactive are those of the source. The calls were made as follows: active = growth percent below 10; inactive = the rest. Where a SMILES comes first, the peptide text is derived from it. [ ]: non-standard residue; d: D form. ξ: configuration not given here. ξV = CC(C)C(N)C(=O)O

As for `CCCCCCCCCCCCCCCCCCOCC(COP(=O)([O-])OCC[N+](C)(C)C)OC` (stereo not drawn), the growth in the experiment on SK-MEL-2 melanoma is 101% (inactive); in the experiment on EKVX NSCLC, 119% (inactive); in the experiment with SN12C renal it was 89.7% (inactive); in the experiment on UO-31 renal it was 94.9% (inactive); in the experiment with TK-10 renal, 64% (inactive); with ACHN renal it was 93.7% (inactive). Also, the growth in the experiment with CAKI-1 renal is 69% (inactive); in the experiment on CCRF-CEM leukemia it was 63.9% (inactive); with MOLT-4 leukemia, 89.4% (inactive); in the experiment on SR leukemia, 48.1% (inactive); in the experiment with RPMI-8226 leukemia it was 33.1% (inactive); in the experiment with OVCAR-5 ovarian, -61.3% (active). For the same compound, the growth was 109% (inactive) in the experiment on OVCAR-4 ovarian, 81.8% (inactive) in the experiment with SK-OV-3 ovarian, 11.8% (inactive) in the experiment with IGROV1 ovarian and 107% (inactive) in the experiment on NCI/ADR-RES ovarian.
As to `Cc1cc(O)c(C(C)C)cc1Cl`, the growth with SK-MEL-2 melanoma is 117% (inactive); in the experiment with EKVX NSCLC, 103% (inactive); with SN12C renal, 104% (inactive); in the experiment on UO-31 renal, 89.8% (inactive); in the experiment with ACHN renal, 106% (inactive); in the experiment with CAKI-1 renal, 99.7% (inactive). Besides, the growth with A498 renal was 118% (inactive); with CCRF-CEM leukemia, 104% (inactive); in the experiment on MOLT-4 leukemia, 99% (inactive); with SR leukemia it was 103% (inactive); with RPMI-8226 leukemia it was 110% (inactive); in the experiment on OVCAR-8 ovarian, 104% (inactive). Further, the growth is 105% (inactive) with OVCAR-5 ovarian; 109% (inactive) with OVCAR-4 ovarian; 101% (inactive) in the experiment on SK-OV-3 ovarian; 112% (inactive) with IGROV1 ovarian; 103% (inactive) in the experiment with OVCAR-3 ovarian; 99.5% (inactive) in the experiment with HS 578T breast. Also, the growth in the experiment with NCI/ADR-RES ovarian was 112% (inactive).
In the case of `NC1=C(Cl)C(=O)c2ccccc2C1=O`, the growth is 51.9% (inactive) in the experiment with SK-MEL-2 melanoma; 107% (inactive) in the experiment on EKVX NSCLC; 62.5% (inactive) in the experiment on SN12C renal; 84.3% (inactive) in the experiment with UO-31 renal; 120% (inactive) in the experiment with TK-10 renal; 76.8% (inactive) in the experiment on ACHN renal. Further, the growth in the experiment with CAKI-1 renal is 89.5% (inactive); with A498 renal, 104% (inactive); in the experiment with CCRF-CEM leukemia, 46% (inactive); in the experiment with MOLT-4 leukemia, 56.1% (inactive); in the experiment with SR leukemia, 46.4% (inactive); in the experiment on RPMI-8226 leukemia it was 55.7% (inactive). For the same compound, the growth with OVCAR-8 ovarian was 74.4% (inactive); in the experiment on OVCAR-5 ovarian, 111% (inactive); in the experiment on OVCAR-4 ovarian it was 72.3% (inactive); with SK-OV-3 ovarian it was 108% (inactive); in the experiment with IGROV1 ovarian, 67.7% (inactive); with HS 578T breast it was 14.5% (inactive). Moreover, the growth in the experiment on NCI/ADR-RES ovarian was 80.4% (inactive).
In the case of `O=C(C(=Cc1ccccc1)C(=O)c1ccccc1)c1ccccc1`, the growth with SK-MEL-2 melanoma is 90% (inactive) and 83.2% (inactive); with EKVX NSCLC it was 79.2% (inactive) and 103% (inactive); in the experiment on SN12C renal it was 78.6% (inactive) and 82.7% (inactive); with UO-31 renal, 60.9% (inactive) and 87.8% (inactive); in the experiment on ACHN renal, 62.3% (inactive) and 85.8% (inactive); in the experiment with CAKI-1 renal, 84.5% (inactive) and 86.8% (inactive). The growth in the experiment with A498 renal is 72.2% (inactive) and 88.6% (inactive); in the experiment with CCRF-CEM leukemia it was 10.8% (inactive) and 81.8% (inactive); in the experiment with MOLT-4 leukemia it was 10.6% (inactive) and 85.4% (inactive); in the experiment with SR leukemia, 6.35% (active) and 108% (inactive); with RPMI-8226 leukemia, -2.63% (active) and 85.2% (inactive); with OVCAR-8 ovarian it was 47.8% (inactive) and 87% (inactive). The growth in the experiment on OVCAR-5 ovarian is 91.7% (inactive) and 84.7% (inactive); with OVCAR-4 ovarian it was 73.6% (inactive) and 84.7% (inactive); with SK-OV-3 ovarian, 99.5% (inactive) and 106% (inactive); in the experiment on IGROV1 ovarian, 75.1% (inactive) and 117% (inactive); in the experiment on HS 578T breast, 65.2% (inactive) and 94.3% (inactive); in the experiment on NCI/ADR-RES ovarian, 54.3% (inactive) and 84.3% (inactive).
In the case of `CC(C)C(NC(=O)CN)C(=O)O` (stereo not drawn) (H-Gly-[ξV]-OH), the growth with SK-MEL-2 melanoma was 108% (inactive) and 109% (inactive); with EKVX NSCLC it was 102% (inactive) and 103% (inactive); with SN12C renal it was 104% (inactive) and 100% (inactive); in the experiment on UO-31 renal, 84% (inactive); in the experiment with ACHN renal, 102% (inactive) and 109% (inactive); with CAKI-1 renal it was 96.4% (inactive) and 97.1% (inactive). Further, the growth is 102% (inactive) and 99.9% (inactive) with A498 renal; 91.9% (inactive) and 96% (inactive) in the experiment on CCRF-CEM leukemia; 79.2% (inactive) and 101% (inactive) in the experiment with MOLT-4 leukemia; 57% (inactive) in the experiment on SR leukemia; 109% (inactive) and 107% (inactive) in the experiment on RPMI-8226 leukemia; 101% (inactive) and 110% (inactive) in the experiment with OVCAR-8 ovarian. Further, the growth in the experiment with OVCAR-5 ovarian was 103% (inactive) and 99.9% (inactive); in the experiment on OVCAR-4 ovarian, 105% (inactive) and 102% (inactive); in the experiment with SK-OV-3 ovarian, 106% (inactive) and 101% (inactive); in the experiment with IGROV1 ovarian, 109% (inactive) and 108% (inactive); in the experiment with OVCAR-3 ovarian, 112% (inactive); with HS 578T breast it was 111% (inactive) and 91.9% (inactive). Also, the growth in the experiment with NCI/ADR-RES ovarian is 105% (inactive) and 111% (inactive).
As to `Clc1ccc(/C=C/c2ccccn2)c(Cl)c1`, the growth in the experiment on SK-MEL-2 melanoma is 107% (inactive); in the experiment with EKVX NSCLC it was 58.9% (inactive); in the experiment with SN12C renal it was 94.4% (inactive); in the experiment on UO-31 renal, 59.6% (inactive); in the experiment on TK-10 renal, 98% (inactive); with ACHN renal, 104% (inactive). Further, the growth with CAKI-1 renal was 72.7% (inactive); in the experiment with MOLT-4 leukemia, 79.5% (inactive); with SR leukemia it was 80.8% (inactive); in the experiment with RPMI-8226 leukemia, 102% (inactive); in the experiment with OVCAR-8 ovarian, 101% (inactive); in the experiment with OVCAR-5 ovarian, 106% (inactive). Besides, the growth was 71.2% (inactive) in the experiment on OVCAR-4 ovarian; 103% (inactive) with SK-OV-3 ovarian; 69.6% (inactive) with IGROV1 ovarian; 86.3% (inactive) with HS 578T breast; 109% (inactive) in the experiment with NCI/ADR-RES ovarian.
